Test results published in the supplement of paper PMC10849652.
Targets with a hit are over-represented here; the source holds about 7,900 in all. About 0.6% of all pairs of compound and target were hits. Values without a mark were called inactive.

Tests used:
Test in all cases: log2 fold change, soluble protein after heating vs DMSO (PISA); higher = thermal stabilisation; K562 cells, 10 uM, 30 min; active = over 0.2 and 3.5 SD of the protein, either way, in both replicates (recomputed)
[1] = compound: CC1=C(C=C(C=C1)NC(=O)C2=CC(=CC=C2)C(C)(C)C#N)NC3=CC4=C(C=C3)N=CN(C4=O)C
In short: (§1)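 K562 cells at 2×10^6 cells/mL were given 10 μM compound for 30 min. Aliquots then went through 3 min of heating across 48°C-58°C, were pooled, and were extracted in PBS with 0.5% NP-40 at 4°C, and the supernatant after 21,000xg for 90 min was quantified by TMTpro 16plex LC-MS/MS with channel sums equalised. Thermal stability relative to control samples, from duplicates, is given as log2 fold change.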

[2] = compound: CC1=C(C=C(C=C1)NC(=O)C2=CC(=CC=C2)N(C)C)NC(=O)C3=CC=C(C=C3)O
In short: as §1

[3] = compound: CC1=CC=C(C=C1)SC2=C3C=C(SC3=CN=C2)C(=O)N
In short: as §1

[4] = compound: CC1=NC(=CC=C1)C2=C(N=C(N2)C(C)(C)C)C3=CC4=NC=CN=C4C=C3
In short: as §1

[5] = compound: CCCCN(Cc1ccc(C(=O)NO)cc1)C(=O)Nc1ccccc1 [Nexturastat A]
In short: as §1

[6] = compound: CCCS(=O)(=O)Nc1ccc(F)c(C(=O)c2c[nH]c3ncc(-c4ccc(Cl)cc4)cc23)c1F [vemurafenib]
In short: as §1

[7] = compound: CCCS(=O)(=O)Nc1ccc(F)c(C(=O)c2c[nH]c3ncc(Cl)cc23)c1F
In short: as §1

[8] = compound: CCCc1cc(C)[nH]c(=O)c1CNC(=O)c1cc(-c2ccnc(N3CCN(C)CC3)c2)cc2c1cnn2C(C)C
In short: as §1

[9] = compound: CCN(CC)Cc1ccc2cc(COC(=O)Nc3ccc(C(=O)NO)cc3)ccc2c1 [givinostat]
In short: as §1

[10] = compound: CCN(CCCOc1ccc2c(Nc3cc(CC(=O)Nc4cccc(F)c4)[nH]n3)ncnc2c1)CCOP(=O)(O)O [barasertib]
In short: as §1

[11] = compound: CC[C@@H]1C(=O)N(C)c2cnc(Nc3ccc(C(=O)NC4CCN(C)CC4)cc3OC)nc2N1C1CCCC1
In short: as §1

[12] = compound: CC[C@@H]1C(=O)N(C)c2cnc(Nc3ccc(C(=O)N[C@H]4CC[C@H](N5CCN(CC6CC6)CC5)CC4)cc3OC)nc2N1C(C)C [volasertib]
In short: as §1

[13] = compound: CC[C@H](C)N1C=C(C2=C(C=C(C=C21)C3=CN=C(C=C3)N4CCNCC4)C(=O)NCC5=C(C=C(NC5=O)C)C)C
In short: as §1

[14] = compound: CC[C@H](C)[C@@H](C(=O)N[C@@H]([C@@H](C)O)C(=O)N[C@@H](CC(C)C)C(=O)[C@]1(CO1)C)NC(=O)[C@H]([C@@H](C)CC)N(C)C(=O)C [epoxomicin]
In short: as §1

[15] = compound: CCn1c(C(=O)N(C2CC2)C2CC2)cc2c3c(ncn3C)c(Nc3cc(C)n(C)n3)nc21
In short: as §1

[16] = compound: CCn1cc(-c2ccnc3[nH]c(-c4cccc(CN(C)C)c4)cc23)c(-c2ccc(NC(=O)N(C)C)cc2)n1
In short: as §1

[17] = compound: CN(C)CC(=O)Nc1ccc2[nH]c(=O)c3ccccc3c2c1
In short: as §1

[18] = compound: CN(CCOC1=CC=C(C=C1)C[C@H]2C(=O)NC(=O)S2)C3=CC=CC=N3 (racemic) [rosiglitazone]
In short: as §1

[19] = compound: CN1C2=C(C3=C1C(=O)N(N=C3)CC4=CC(=CC=C4)N)SC(=C2)S(=O)C
In short: as §1

[20] = compound: CN1CCC(CNc2ccc3ncc(-c4cccc(OC(F)(F)F)c4)n3n2)CC1
In short: as §1

Sequence of UniProt Q8IZV5 (Q8IZV5 whole entry, looked up): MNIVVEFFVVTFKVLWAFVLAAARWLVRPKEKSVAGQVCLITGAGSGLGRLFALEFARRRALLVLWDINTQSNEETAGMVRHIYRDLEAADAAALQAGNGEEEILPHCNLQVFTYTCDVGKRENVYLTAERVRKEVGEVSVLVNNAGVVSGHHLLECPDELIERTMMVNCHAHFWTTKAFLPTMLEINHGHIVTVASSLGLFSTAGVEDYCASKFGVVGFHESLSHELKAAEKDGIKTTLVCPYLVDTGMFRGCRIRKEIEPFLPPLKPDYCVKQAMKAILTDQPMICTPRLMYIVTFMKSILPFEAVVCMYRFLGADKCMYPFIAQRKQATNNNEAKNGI
Sequence of UniProt Q8NBX0 (Q8NBX0 whole entry, looked up): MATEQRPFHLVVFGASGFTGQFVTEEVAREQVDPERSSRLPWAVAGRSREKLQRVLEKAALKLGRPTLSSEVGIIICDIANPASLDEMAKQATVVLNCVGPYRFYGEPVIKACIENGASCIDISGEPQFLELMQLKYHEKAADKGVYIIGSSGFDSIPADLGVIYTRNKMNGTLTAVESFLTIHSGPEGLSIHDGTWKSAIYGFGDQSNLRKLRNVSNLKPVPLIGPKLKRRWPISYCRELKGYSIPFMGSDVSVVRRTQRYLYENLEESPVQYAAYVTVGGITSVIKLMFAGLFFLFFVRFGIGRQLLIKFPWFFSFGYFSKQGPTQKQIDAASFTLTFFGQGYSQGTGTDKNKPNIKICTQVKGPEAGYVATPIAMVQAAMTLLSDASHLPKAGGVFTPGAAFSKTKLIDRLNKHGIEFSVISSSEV
Sequence of UniProt Q9HB40 (Q9HB40 whole entry, looked up): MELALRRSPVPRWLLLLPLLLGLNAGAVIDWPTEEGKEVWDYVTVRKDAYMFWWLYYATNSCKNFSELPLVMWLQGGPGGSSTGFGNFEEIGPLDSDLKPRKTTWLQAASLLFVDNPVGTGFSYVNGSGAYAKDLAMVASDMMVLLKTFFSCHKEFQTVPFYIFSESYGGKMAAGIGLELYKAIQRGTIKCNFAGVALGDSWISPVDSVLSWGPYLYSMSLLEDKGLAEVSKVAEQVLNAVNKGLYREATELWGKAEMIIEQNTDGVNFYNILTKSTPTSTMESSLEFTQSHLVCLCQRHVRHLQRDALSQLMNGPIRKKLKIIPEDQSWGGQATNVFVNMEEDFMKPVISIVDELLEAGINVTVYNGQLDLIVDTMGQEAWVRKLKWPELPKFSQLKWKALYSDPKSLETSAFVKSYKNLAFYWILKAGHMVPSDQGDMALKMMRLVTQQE
Sequence of UniProt O00767 (O00767 whole entry, looked up): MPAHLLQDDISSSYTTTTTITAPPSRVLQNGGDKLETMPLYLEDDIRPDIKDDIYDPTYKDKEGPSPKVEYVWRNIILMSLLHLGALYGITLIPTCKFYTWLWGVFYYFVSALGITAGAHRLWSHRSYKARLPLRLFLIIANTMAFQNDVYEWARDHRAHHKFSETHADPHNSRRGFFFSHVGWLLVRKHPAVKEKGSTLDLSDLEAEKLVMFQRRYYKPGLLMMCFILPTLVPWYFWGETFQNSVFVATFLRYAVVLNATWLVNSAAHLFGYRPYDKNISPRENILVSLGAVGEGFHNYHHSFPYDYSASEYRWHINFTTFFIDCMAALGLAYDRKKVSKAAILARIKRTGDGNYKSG
Sequence of UniProt Q9P2N5 (Q9P2N5 whole entry, looked up): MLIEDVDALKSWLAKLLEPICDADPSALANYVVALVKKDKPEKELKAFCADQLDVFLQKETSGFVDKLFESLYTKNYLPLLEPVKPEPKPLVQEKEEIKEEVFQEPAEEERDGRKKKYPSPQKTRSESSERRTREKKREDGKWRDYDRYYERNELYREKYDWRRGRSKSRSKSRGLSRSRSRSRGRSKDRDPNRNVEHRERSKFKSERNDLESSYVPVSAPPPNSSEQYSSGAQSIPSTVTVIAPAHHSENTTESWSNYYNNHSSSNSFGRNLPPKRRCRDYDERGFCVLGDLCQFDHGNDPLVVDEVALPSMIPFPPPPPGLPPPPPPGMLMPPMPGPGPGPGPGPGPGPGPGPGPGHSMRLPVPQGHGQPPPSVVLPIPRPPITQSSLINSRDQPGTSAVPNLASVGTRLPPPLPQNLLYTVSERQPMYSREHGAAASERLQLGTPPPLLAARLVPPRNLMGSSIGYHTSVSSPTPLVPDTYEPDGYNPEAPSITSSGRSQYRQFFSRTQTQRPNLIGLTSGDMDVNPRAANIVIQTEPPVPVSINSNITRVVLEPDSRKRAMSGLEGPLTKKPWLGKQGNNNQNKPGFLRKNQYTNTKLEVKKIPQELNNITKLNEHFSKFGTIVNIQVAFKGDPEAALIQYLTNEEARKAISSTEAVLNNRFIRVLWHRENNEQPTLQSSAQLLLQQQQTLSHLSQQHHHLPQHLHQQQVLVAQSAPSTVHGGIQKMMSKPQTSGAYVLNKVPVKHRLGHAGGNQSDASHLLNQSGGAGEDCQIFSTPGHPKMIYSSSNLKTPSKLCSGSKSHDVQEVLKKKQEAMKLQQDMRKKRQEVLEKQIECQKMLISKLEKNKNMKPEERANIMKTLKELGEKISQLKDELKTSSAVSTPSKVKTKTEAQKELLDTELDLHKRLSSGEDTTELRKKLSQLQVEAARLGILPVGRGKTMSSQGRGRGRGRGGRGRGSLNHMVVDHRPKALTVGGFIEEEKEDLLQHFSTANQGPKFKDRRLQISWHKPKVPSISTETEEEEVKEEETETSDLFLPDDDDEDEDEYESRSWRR
Sequence of UniProt Q5T8P6 (Q5T8P6 whole entry, looked up): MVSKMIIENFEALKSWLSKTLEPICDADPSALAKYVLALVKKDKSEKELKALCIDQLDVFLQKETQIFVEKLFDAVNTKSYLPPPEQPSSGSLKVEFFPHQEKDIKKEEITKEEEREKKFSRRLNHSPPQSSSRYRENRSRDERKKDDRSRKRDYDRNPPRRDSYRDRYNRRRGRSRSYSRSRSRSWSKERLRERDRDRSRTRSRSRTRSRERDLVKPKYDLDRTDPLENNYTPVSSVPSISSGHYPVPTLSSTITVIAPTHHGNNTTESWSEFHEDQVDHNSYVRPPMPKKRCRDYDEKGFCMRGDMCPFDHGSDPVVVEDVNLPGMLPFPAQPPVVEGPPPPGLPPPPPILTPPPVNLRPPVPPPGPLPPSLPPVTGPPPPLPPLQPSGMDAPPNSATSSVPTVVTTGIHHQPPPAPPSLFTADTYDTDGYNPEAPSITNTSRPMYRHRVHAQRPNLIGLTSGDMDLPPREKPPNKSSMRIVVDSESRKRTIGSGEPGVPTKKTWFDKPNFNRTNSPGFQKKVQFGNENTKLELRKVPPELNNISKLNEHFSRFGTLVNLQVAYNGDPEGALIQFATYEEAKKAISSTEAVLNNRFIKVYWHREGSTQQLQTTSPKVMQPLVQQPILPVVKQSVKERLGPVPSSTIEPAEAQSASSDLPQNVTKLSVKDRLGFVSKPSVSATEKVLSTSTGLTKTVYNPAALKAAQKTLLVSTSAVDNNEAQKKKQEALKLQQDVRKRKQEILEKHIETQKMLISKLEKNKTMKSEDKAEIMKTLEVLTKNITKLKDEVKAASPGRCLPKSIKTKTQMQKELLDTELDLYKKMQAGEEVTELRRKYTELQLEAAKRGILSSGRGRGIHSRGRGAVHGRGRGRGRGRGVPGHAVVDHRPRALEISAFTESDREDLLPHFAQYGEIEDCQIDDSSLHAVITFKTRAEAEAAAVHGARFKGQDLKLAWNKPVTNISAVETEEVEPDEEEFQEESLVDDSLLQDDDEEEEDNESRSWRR
Sequence of UniProt Q9BUV8 (Q9BUV8 whole entry, looked up): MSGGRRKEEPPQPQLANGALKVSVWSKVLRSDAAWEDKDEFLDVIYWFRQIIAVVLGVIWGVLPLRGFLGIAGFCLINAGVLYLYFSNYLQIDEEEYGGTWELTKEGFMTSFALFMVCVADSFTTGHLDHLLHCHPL
Sequence of UniProt Q96EV2 (Q96EV2 whole entry, looked up): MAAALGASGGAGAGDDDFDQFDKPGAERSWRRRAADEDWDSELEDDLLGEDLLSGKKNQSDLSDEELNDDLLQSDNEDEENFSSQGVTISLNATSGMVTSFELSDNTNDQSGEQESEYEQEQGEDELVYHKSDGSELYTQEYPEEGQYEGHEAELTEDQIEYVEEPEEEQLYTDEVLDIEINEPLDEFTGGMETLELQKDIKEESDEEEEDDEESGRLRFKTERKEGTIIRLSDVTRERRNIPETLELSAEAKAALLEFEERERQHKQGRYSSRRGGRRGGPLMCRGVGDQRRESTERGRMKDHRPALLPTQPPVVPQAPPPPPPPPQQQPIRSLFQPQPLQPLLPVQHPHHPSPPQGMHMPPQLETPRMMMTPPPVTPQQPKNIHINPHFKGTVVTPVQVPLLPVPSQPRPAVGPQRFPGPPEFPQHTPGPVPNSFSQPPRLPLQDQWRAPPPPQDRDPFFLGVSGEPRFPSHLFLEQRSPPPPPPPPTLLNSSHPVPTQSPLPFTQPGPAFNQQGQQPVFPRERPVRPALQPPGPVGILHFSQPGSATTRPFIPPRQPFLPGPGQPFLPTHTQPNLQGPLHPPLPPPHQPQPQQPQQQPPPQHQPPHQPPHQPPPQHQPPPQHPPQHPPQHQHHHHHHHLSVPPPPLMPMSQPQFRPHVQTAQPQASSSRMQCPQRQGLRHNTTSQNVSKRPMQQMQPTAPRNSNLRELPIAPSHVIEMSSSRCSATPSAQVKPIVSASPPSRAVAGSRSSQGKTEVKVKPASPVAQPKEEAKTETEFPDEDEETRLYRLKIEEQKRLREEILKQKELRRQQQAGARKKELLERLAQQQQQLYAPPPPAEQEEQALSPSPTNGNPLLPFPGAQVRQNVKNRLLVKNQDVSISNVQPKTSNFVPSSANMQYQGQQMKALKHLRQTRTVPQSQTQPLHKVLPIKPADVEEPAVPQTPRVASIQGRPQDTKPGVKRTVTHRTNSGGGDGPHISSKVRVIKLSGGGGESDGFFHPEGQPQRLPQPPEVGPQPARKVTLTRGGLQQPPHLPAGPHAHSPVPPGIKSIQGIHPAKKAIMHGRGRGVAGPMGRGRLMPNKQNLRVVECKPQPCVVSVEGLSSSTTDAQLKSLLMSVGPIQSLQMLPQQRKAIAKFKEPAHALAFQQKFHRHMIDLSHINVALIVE

| Target | log2 fold change [1] | log2 fold change [2] | log2 fold change [3] | log2 fold change [4] | log2 fold change [5] | log2 fold change [6] | log2 fold change [7] | log2 fold change [8] | log2 fold change [9] | log2 fold change [10] | log2 fold change [11] | log2 fold change [12] | log2 fold change [13] | log2 fold change [14] | log2 fold change [15] | log2 fold change [16] | log2 fold change [17] | log2 fold change [18] | log2 fold change [19] | log2 fold change [20] |
| --- | --- | --- | --- | --- | --- | --- | --- | --- | --- | --- | --- | --- | --- | --- | --- | --- | --- | --- | --- | --- |
| RAB5IF isoform 5 (UniProt Q9BUV8) | 0.044 | 0.01 | -0.042 | 0.247 | -0.143 | 0.047 | 0.012 | 0.244 | -0.007 | -0.003 | -0.025 | 0.036 | -0.129 | 0.017 | 0.011 | -0.056 | -0.031 | 0.028 | 0.003 | 0.092 |
| RBM26 isoform 3 (UniProt Q5T8P6) | 0.017 |  |  |  |  |  |  |  |  |  |  |  |  |  |  |  |  |  |  |  |
| RUFY1 (UniProt Q96T51) | 0.013 | -0.011 | -0.022 | -0.035 | 0.063 | 0.043 | 0.059 | 0.029 | 0.031 | 0.027 | -0.145 | -0.355 (active) | 0.07 | -0.015 | 0.009 | 0.06 | 0.033 | 0.036 | 0.032 | -0.058 |
| SCD (UniProt O00767) | -0.076 | 0.037 | 0.038 | 0.078 | -0.121 | 0.022 | -0.053 | -0.021 | -0.457 (active) | 0.003 | 0 | 0.009 | -0.063 | 0.109 | 0.103 | 0.036 | 0.008 | -0.023 | 0.025 | 0.095 |
| SCPEP1 (UniProt Q9HB40) | -0.003 | 0.016 | 0.05 | 0.022 | -0.035 | 0.002 | 0.013 | -0.028 | -0.031 | 0.012 | -0.608 (active) | -1.44 (active) | -0.022 | 0.044 | 0.011 | -0.095 | -0.001 | 0.019 | 0.019 | -0.846 (active) |
| RBM27 (UniProt Q9P2N5) | 0.031 | -0.008 | 0.01 | -0.018 | 0.025 | -0.008 | 0.09 | 0.041 | 0.013 | 0.009 | -0.141 | -0.296 (active) | 0.014 | 0.014 | -0.11 | 0.001 | 0.027 | 0.055 | -0.013 | -0.068 |
| SCCPDH (UniProt Q8NBX0) | 0.147 | -0.092 | 0.074 | 0.037 | -0.232 | -0.016 | -0.123 | 0.016 | 0.183 | 0.046 | 0.083 | 0.158 | -0.06 | -0.024 | 0.008 | -0.07 | 0.039 | 0.022 | -0.194 | 0.216 |
| RPS3A (UniProt P61247) | 0.011 | 0.009 | -0.081 | -0.036 | 0.069 | -0.104 | -0.095 | 0.071 | -0.033 | -0.109 | 0.133 | 0.339 | 0.02 | -0.124 | 0.028 | 0.114 | -0.063 | -0.064 | 0.138 | 0.105 |
| RDH10 (UniProt Q8IZV5) | 0.004 | -0.034 | 0.047 | -0.055 | -0.107 | -0.016 | -0.058 | -0.043 | -0.091 | 0.011 | 0.068 | 0.037 | 0.034 | -0.026 | -0.056 | 0.021 | -0.006 | 0.021 | -0.19 | 0.09 |
| SAMSN1 isoform 3 (UniProt Q9NSI8) | 0.014 | -0.011 | 0.029 | 0.017 | -0.027 | -0.001 | 0.029 | 0 | 0.02 | 0.042 | -0.069 | -0.153 | 0.026 | 0.018 | -0.02 | -0.065 | 0.017 | 0.067 | 0 | -0.253 (active) |
| RPS3 (UniProt P23396) | 0.011 | 0.003 | -0.077 | -0.042 | 0.069 | -0.086 | -0.102 | 0.041 | 0.007 | -0.088 | 0.147 | 0.34 | 0.011 | -0.125 | 0.033 | 0.125 | -0.071 | -0.064 | 0.085 | 0.045 |
| RBIS (UniProt Q8N0T1) | -0.099 | -0.011 | -0.055 | 0.023 | -0.012 | -0.002 | -0.063 | -0.074 | -0.02 | -0.009 | 0.105 | 0.06 | -0.012 | 0.204 | 0.034 | 0.075 | -0.108 | -0.008 | 0.026 | -0.034 |
| RETSAT (UniProt Q6NUM9) | 0.014 | 0.025 | 0.088 | -0.037 | -0.003 | -0.03 | -0.077 | -0.091 | 0.31 | 0.009 | -0.073 | -0.073 | 0.024 | -0.003 | -0.083 | -0.012 | 0.036 | 0.042 | -0.011 | 0.053 |
| RRS1 (UniProt Q15050) | 0.024 | 0.021 | -0.043 | -0.163 | 0.31 | -0.174 | -0.03 | 0.104 | 0.093 | -0.101 | 0.291 | 0.286 | 0.023 | -0.381 | 0.051 | 0.143 | -0.029 | -0.147 | 0.28 | 0.268 |
| RBM26 isoform 2 (UniProt Q5T8P6) | 0.122 | -0.088 | 0.033 | 0.116 | -0.184 | 0.143 | 0.09 | -0.014 | 0.097 | 0.079 | -0.207 | -0.299 | 0.151 | 0.098 | -0.061 | -0.069 | 0.072 | 0.094 | -0.011 | -0.177 |
| RBM33 (UniProt Q96EV2) | -0.024 | -0.001 | -0.014 | 0.014 | 0.021 | -0.019 | 0.022 | 0.022 | 0.077 | 0.037 | -0.101 | -0.105 | 0.035 | 0.022 | 0.012 | -0.005 | -0.025 | -0.024 | 0.023 | 0.004 |
| ROCK1 (UniProt Q13464) | 0.003 | -0.073 | -0.016 | -0.037 | 0.093 | 0.052 | 0.036 | -0.019 | 0.031 | 0.021 | -0.005 | -0.083 | 0.005 | -0.011 | 0.002 | -0.05 | -0.011 | 0.042 | 0.031 | 0.096 |
